Assay outcomes as filed in PubChem.
Only some compounds are listed: those with a hit (about 11% of all), similar ones and a draw of the others.
HPGD inh: blocks human HPGD enzyme activity; AID 894; Potency, µM, without a hit: at the top dose activity change, negative = inhibition, usual class: inhibitors; P15428; 150,000 compounds, 4.3% hits; purified HPGD, NADH fluorescence kinetic, PGE2 substrate; active = well fitted inhibition curve with a large enough effect, not every such curve was filed as active; inconclusive = small, poorly fitted or top-dose-only effect, or another doubt; inactive = no such curve, though single readings can be large or run the other way; note: potency is the fitted concentration of half-maximal effect; % is set by controls: 0 for no effect and ±100 for the full control effect
Target sequence (P15428 whole entry, looked up): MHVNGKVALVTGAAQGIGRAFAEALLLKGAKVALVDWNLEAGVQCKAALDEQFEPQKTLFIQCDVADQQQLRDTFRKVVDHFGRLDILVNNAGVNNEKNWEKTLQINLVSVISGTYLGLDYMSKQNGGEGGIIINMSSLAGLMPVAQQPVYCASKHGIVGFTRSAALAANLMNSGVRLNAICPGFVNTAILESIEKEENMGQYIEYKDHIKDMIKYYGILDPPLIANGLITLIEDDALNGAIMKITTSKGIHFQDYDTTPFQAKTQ
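20 nM HPGD preincubated 15 min at room temperature with compound in 50 mM Tris-HCl pH 8, 0.01% Tween 20. Started with 1 mM NAD+ and 30 uM prostaglandin E2; NADH fluorescence (360/450 nm) read 5 times over 30-s intervals, last minus first.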
HttQ103 aggreg: reduces HttQ103-GFP aggregates in PC12 cells. PC12 HttQ103-GFP aggregates, Acumen cytometry, 40 h. 220,000 compounds, 1.1% hits. Potency, µM (highest dose often 46.1 µM), inactives show at the highest dose activity change, negative = inhibition, usual class: inhibitors; note: potency is the fitted concentration of half-maximal effect; % is set by controls: 0 for no effect and ±100 for the full control effect; nearly all actives have a fitted effect of over 60% in size
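Compounds (qHTS titration) were added to PC12 cells expressing an ecdysone-driven HTT exon 1 Q103–GFP fusion after induction with 100 nM tebufenozide. Aggregate formation was measured as GFP objects in cell lysates.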
PNC assembly inh: blocks assembly of the perinucleolar compartment; PC3M PTB-GFP, PNC prevalence imaging, 16 h; hits give low values; activity change (PNC), negative = inhibition, % at 10 µM; 140,000 compounds, 3.1% hits;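 active = readout at or below -70, meaning at least 70% loss of cells showing the perinucleolar compartment, a nuclear body marking cancer cells; inconclusive = readout between -30 and a set limit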;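 note: plate controls were DMSO wells for no effect and camptothecin positive control wells for full effect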
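PC3M cells stably expressing PTB-GFP, 750–1000 cells/well, treated 16 h at 37 °C with compound (23 nl of library stock), in duplicate. After paraformaldehyde fixation and Hoechst stain, imaged at 20x; PNC prevalence scored by image analysis.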
ALDH1A1 block: inhibitors of human aldehyde dehydrogenase 1A1; Potency, µM (series often up to 75.3 µM), for the others: at the top dose activity, negative = inhibition, usual class: inhibitors; AID 1030; P00352; Purified ALDH1A1, NADH fluorescence, propionaldehyde substrate; 220,000 compounds, 7.3% hits; active = well fitted inhibition curve with a large enough effect, not every such curve was filed as active; inconclusive = small, poorly fitted or top-dose-only effect, or another doubt; inactive = no such curve, though single readings can be large or run the other way;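 note: potency is the fitted concentration of half-maximal effect; plate controls were no enzyme wells and a reference inhibitor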
Target sequence (P00352 whole entry, looked up): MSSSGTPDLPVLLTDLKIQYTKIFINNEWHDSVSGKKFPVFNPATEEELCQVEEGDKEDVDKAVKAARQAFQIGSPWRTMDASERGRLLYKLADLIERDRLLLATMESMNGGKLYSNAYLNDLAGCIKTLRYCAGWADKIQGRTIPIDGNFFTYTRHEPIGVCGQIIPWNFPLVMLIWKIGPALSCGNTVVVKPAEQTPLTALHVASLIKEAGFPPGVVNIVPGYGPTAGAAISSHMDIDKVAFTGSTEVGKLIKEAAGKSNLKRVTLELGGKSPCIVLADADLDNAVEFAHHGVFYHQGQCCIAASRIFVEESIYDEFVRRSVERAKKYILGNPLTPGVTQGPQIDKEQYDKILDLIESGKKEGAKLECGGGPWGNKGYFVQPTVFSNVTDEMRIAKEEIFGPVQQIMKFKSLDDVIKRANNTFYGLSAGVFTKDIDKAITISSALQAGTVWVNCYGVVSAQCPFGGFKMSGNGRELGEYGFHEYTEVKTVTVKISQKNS
HTT cytoprotect: Huntington cell model cytoprotection by ATP luminescence | Potency, µM (series often up to 56.4 µM), inactives show cytoprotection (ATP increase), usual class: activators | AID 1471 | PC12 HTT-Q103 induced, cytoprotection, ATP luminescence, 40 h | 230,000 compounds, 0.14% hits; note: potency is the fitted concentration of half-maximal effect; % of control where 0% means no effect; nearly all actives have a fitted effect of over 45% in size
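Huntington model: PC12 line, ecdysone-inducible HTTQ103 exon1–GFP, tebufenozide 100 nM. Test articles in a dose series. Endpoint luminescence from cellular ATP.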
CBFb RUNX1 block: blocks binding between human CBF-beta and RUNX1. AlphaScreen CBFb-His/RUNX1-biotin binding, biochemical. AID 1477. Potency, µM (titrated, usually from 59.8 µM), for inactives: at the highest dose activity, negative = inhibition, most hits filed as inhibitors. 230,000 tested, under 10 active; note: % of control where 0% means no effect
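Interaction loss through any mechanism counts as activity. Pre-formed complex of His-CBF-beta and biotin-RUNX1 (30 nM apiece) is incubated with compound 15 min, then with 50 ng nickel and 50 ng streptavidin beads for 90 min before AlphaScreen detection.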
Numbers without * were called inactive; ? = inconclusive; . = not tested or not shown; ! = not confirmed by another sample; [ ] = another dose, or the depositor's remark. Unless noted, calls come from the whole dose curve; as a rule, active = well fitted curve in the direction sought with a large enough effect; inconclusive = small, poorly fitted or top-dose-only effect, or another doubt; inactive = no such curve, though single readings can be large; an effect the other way counts as inactive or inconclusive.

SMILES	HPGD inh	HttQ103 aggreg	PNC assembly inh	ALDH1A1 block	HTT cytoprotect	CBFb RUNX1 block
C/C(=N\NC(=O)c1ccccc1)c1nc2ccccc2n1C	-15%	11µM*	-19	-9%	.	-22%
C#CCn1c(=O)c2c(nc(/C=C/c3cccc(OC)c3)n2C)n(CCCOP(=O)(O)O)c1=O	.	.	.	.	.	-10%
O[C@@H](c1cc(-c2ccccc2)nc2c1ccc1ccccc12)C1CCCCN1 (some centres not stated)	-11%	.	.	0%[13.5 µM]	.	.
CCOC(=O)C1=C(CSc2nc(C)cc(C)c2C#N)OC(N)=C(C#N)C1c1ccccc1 (configuration not stated)	?	21%	17	10µM*	-7%	-3%
COC(=O)c1ccc(-c2ccc(OC)c(C3C4C=CCC(C)C4C(=O)N3Cc3ccccc3)c2)cc1 (configuration not stated)	.	.	.	.	.	12%
CCCCCCCC(=O)NNC(=O)c1ccc([N+](=O)[O-])cc1	-2%	2%	51	?	-5%	6%
O=C(CSc1nnc(-c2ccc(F)cc2)o1)Nc1ccc(S(=O)(=O)N2CCCC2)cc1	-10%	15%	4	16µM*	-23%[10 µM]	7%
c1ccc(CC2CCN(C3=Nc4cccc5cccc3c45)CC2)cc1	-9%	?	-2	14µM*	-77%	?
Cc1ccc(CCc2nnc(SCC(=O)Nc3cc(Cl)ccc3Cl)n2-c2ccccc2)o1	-4%	14%	-8	25µM*	35%[10 µM]	-15%
Cc1ccccc1N=C1SCC(=O)N1Cc1ccccc1	-2%	14%	19	-9%	.	14%
CC1CCN(c2ncnc3c2cnn3-c2ccccc2)CC1	28µM*	-20%	7	?	-58%	8%
CC1=NN(Cc2ccccc2)C(=O)C1C(c1ccc(Cl)cc1)C(C#N)C#N (configuration not stated)	28µM*	?	-14	25µM*	13%[10 µM]	?
CC(=O)N(CN1C(=O)c2ccccc2C1=O)c1cccc(C)c1	6%	-7%[9.22 µM]	16	-2%	5%	3%
CCN1C(=C(C#N)C#N)C=Cc2ccccc21	.	16%	.	?	-10%	-3%
Cc1nc(N)sc1-c1csc(Nc2ccccc2)n1	-8%	7%	-14	18µM*	-14%	-29%
COc1ccc(C(C)=O)c(O)c1	18µM*	.	.	?	-7%	6%
Cc1cc(OCCOCCNC(C)C)cc(C)c1Cl	6%	-25%	31	-13%	-38%	-1%
CC(=O)NN1C(=O)/C(=C/c2ccc(C(C)C)cc2)SC1=S	-30%	?	?	4µM*	2%[10 µM]	6%
COc1cc(/C=N/n2c(-c3ccccc3)n[nH]c2=S)ccc1O	.	16%[9.22 µM]	.	25µM*	-10%[10 µM]	-1%
N#C/C(=C\c1cc(Cl)cc(Cl)c1O)C(=O)NC1CCCCC1	?	-3%	-12	32µM*	-12%	-7%
COCCCn1c(SCC(=O)OC2CCCCC2)nnc1-c1ccco1	-11%	-15%	5	?	15%	7%
CCC/C=C1/CCCOC(C(=O)NCC2CC2)(C(F)(F)F)C1 (configuration not stated)	.	.	.	.	.	6%
Cc1nc(-c2ccccc2)sc1-c1nc(-c2cccnc2)ncc1S(=O)(=O)c1ccccc1	-23%	?	16	?	-50%	4%
Cc1ccccc1C(=O)N/N=C/c1ccc([N+](=O)[O-])s1	-20%	25µM*	?	?	-58%	-8%
CC(=O)c1ccc2c(c1)C1C=CCC1C(c1ccncc1)N2 (configuration not stated)	-6%	0%	-23	20µM*	-25%	-23%
SMILES	HPGD inh	HttQ103 aggreg	PNC assembly inh	ALDH1A1 block	HTT cytoprotect	CBFb RUNX1 block
CC(C)(C)N1C(=O)[C@H]2[C@H]3[C@H](O)[C@H](O)C/C(=N/OC[C@@H](O)COCc4ccco4)[C@@H]3CC[C@@H]2C1=O	.	.	.	8%[13.5 µM]	?	-4%[13.1 µM]
CCc1ccc2[nH]c(=O)c(CN(Cc3ccc(F)cc3)C(c3nnnn3CCN3CCOCC3)C(C)C)cc2c1 (configuration not stated)	-23%	13%	-81*	?	9%	0%
Cc1sc(NC(=O)c2cccs2)c(C(N)=O)c1C	25µM*	2%[9.22 µM]	-26	11µM*	-28%	2%
CCOc1ccc(Cc2nnc(N)s2)cc1OCC	-5%	7%	-86*	24%	17%[10 µM]	8%
CCN(CC)Cc1c(O)ccc2c([N+](=O)[O-])c(C)n(-c3ccc(OC)cc3)c12	-9%	5µM*	5	-11%	-12%[10 µM]	-1%
CC(=O)NCCNc1nc(-c2ccccc2CN(C)C)nc2ccccc12	-6%	.	.	-3%	-6%	.
Cc1ccc(C)c(S(=O)(=O)N2C(=S)NC(=O)C2CC(C)C)c1 (configuration not stated)	0%	-2%	-5	-5%	-10%	4%
C/C(CC(C)C)=N\NS(=O)(=O)c1ccc(C)c([N+](=O)[O-])c1	.	-2%[9.22 µM]	.	.	-6%[10 µM]	-4%
O=C(C1=C[C@H](c2csc3ccccc23)C[C@H](OCc2ccc(CO)cc2)O1)N1CCN(Cc2ccc3c(c2)OCO3)CC1	.	22%[9.22 µM]	.	0%	19%[10 µM]	-21%
CC(Sc1nc(-c2ccco2)nc2c1c(=O)n(C)c(=O)n2C)C(=O)O (configuration not stated)	.	26%[9.22 µM]	.	.	11%[10 µM]	2%
O=C(CCc1ccc(S(=O)(=O)NC2CCCCC2)cc1)NCc1cccnc1	.	42%[9.22 µM]	.	13µM*	?	-1%
CS(=O)(=O)N(Cc1ccc(C(=O)NN=C2CCCC2)cc1)c1ccccc1	-9%	-3%	-16	1.3µM*	8%[10 µM]	-5%
Cc1onc(-c2ccccc2Cl)c1C(=O)N(C)C1CCCCC1	-14%	14µM*	31	?	16%	0%
COc1ccc(C2Nc3ccccc3C(=O)N2Cc2ccco2)cc1COc1ccc(F)cc1 (configuration not stated)	?	-16%	141	2.5µM*	-13%[10 µM]	-4%
N[C@@H](CCCC(=O)O)C(=O)O	-16%	.	.	-5%	.	?
O=[N+]([O-])c1ccc(N=Cc2ccc(Br)c([N+](=O)[O-])c2)cc1	-17%	11%	15	7.9µM*	20%[10 µM]	-22%
O=C(C1=C(O)C(=O)N(CCN2CCOCC2)C1c1cccs1)c1cc2ccccc2o1 (configuration not stated)	.	.	.	.	-13%[0.074 µM]	.
CN(Cc1nc(Cc2cccc(F)c2)no1)CC1CCOCC1	.	.	.	10%	.	1%
COc1cc(SC)ccc1C(=O)NC(C)C	.	0%	.	0%	13µM*	10%
COc1ccccc1C1=Nn2c(nnc2-c2ccccc2OC)SC1	.	.	.	.	.	2%
O=C(NC(=S)Nc1ccc(N2CCOCC2)cc1)c1ccco1	22µM*	-15%	-3	?	-19%[10 µM]	-6%
Clc1ccccc1-c1nc(-c2ccccc2)n[nH]1	25µM*	-12%	?	12%	-26%	0%
